The list is not random: actives were taken first. Their share in the collection is about 3.5%.
MITF primary – blocks human microphthalmia-associated transcription factor; AlphaScreen MITF homodimerization, bead proximity signal; O75030; inhibition, % at 2.6 µM; hit rate 0.91% among 650,000; in the data active = inhibition above about 50%;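 note: 0% = vehicle wells with protein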
Target sequence (O75030 whole entry, looked up): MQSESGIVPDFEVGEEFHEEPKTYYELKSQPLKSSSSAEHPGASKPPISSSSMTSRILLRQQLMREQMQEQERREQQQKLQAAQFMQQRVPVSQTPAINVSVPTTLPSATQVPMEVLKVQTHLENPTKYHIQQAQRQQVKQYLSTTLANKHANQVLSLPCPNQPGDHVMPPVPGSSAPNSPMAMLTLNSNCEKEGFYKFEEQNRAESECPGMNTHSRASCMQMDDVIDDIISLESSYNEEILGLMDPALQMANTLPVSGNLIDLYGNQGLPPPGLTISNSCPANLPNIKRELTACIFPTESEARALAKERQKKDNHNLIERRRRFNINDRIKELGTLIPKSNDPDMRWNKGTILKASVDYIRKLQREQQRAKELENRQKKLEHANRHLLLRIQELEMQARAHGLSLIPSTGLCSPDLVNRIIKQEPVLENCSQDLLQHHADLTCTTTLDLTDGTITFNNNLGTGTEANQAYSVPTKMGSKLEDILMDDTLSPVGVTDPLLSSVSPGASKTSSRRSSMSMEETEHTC
FBW7 act – activators of human E3 ligase FBW7 | Q969H0 | AlphaScreen FBW7–phospho-cyclin E peptide binding, activator screen | normalized activity (activation), % at 26.1 µM | hit rate 0.13% among 650,000; in the data active = normalized activity above about 1.9%;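 note: purified mutant Fbw7 with reduced substrate affinity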
GPR151 ag – activators of human GPR151. Q8TDV0. PathHunter beta-arrestin GPR151 cells, luminescence. activation, % at 11.2 µM. hit rate 1% among 650,000. AID 1508602; in the data active = activation above about 4.9%;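 note: 0% = median of compound wells and 100% = cells with positive control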
TEAD-YAP inh – TEAD-YAP interaction inhibition; inhibition, % at 9.12 µM; HEK-TIYL cells, TEAD-Gal4/YAP UAS-luciferase luminescence; hit rate 1.4% among 640,000; in the data active = inhibition above about 32%;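 note: 0% = median of test compound wells and 100% = reference inhibitor wells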
Active calls of the source: *; ! = not active in a repeat.

SMILES	MITF primary	FBW7 act	GPR151 ag	TEAD-YAP inh
COc1ccc(C2C(C(C)=O)=C(O)C(=O)N2c2nc3ccccc3s2)c(OC)c1 (centres undefined)	1	0	0	47*
CCOC(=O)N1CCN(c2c(NCc3ccc(F)cc3)c(=O)c2=O)CC1	0	0	2	55*
CC(=O)Oc1ccccc1/C=C/c1nc2ccccc2c(=O)o1	17	0	-9	59*
NS(=O)(=O)c1ccc(Nc2nccc(-c3cccc(Nc4ccccc4)c3)n2)cc1	1	0	3	54*
CN(C)C(=O)c1ccc(-c2nnc(OCc3nc4ccccc4n3C)c3ccccc23)cc1	-7	0	2	-12
Cc1ccc(S(=O)(=O)Nc2ccccc2C(=O)Nc2nc(-c3ccc(F)cc3)cs2)cc1	0	0	2	54*
COc1cccc(OCc2nc(-c3ccccn3)no2)c1	-12	0	-3	-44
Cc1cncc2cccc(NC3CCCN(C(=O)C(O)c4ccc(F)cc4)C3)c12 (centres undefined)	13	0	0	45*
c1ccc(N=C2NN=C(c3ccccc3)CS2)cc1	-7	0	1	-36
CCCCc1ccc(-c2nc(Nc3ccc(OCc4ccccc4)cc3)c3ccccc3n2)cc1	-8	0	2	35*
Cc1cccc(NC(=O)C2CCC(CNc3c(N4CCC(C)CC4)c(=O)c3=O)CC2)c1C (centres undefined)	-10	0	0	1
Cc1cc(C(=O)COC(=O)c2cccnc2Cl)c(C)n1CC1CCCO1 (centres undefined)	13	0	-7	66*
Cc1cc(C(=O)COC(=O)c2ccccc2Br)c(C)n1CC1CCCO1 (centres undefined)	0	0	-6	92*
CN1CCN(c2cc(NCc3ccco3)c3c4c(onc24)-c2ccccc2C3=O)CC1	56*	-1	0	-12
CCOc1cc2c(cc1OCC)C(c1ccccc1C)NCC2 (centres undefined)	-4	0	1	0
O=[N+]([O-])c1cccc(S(=O)(=O)N2CCCC(c3nc(-c4cccs4)no3)C2)c1 (centres undefined)	7	3.0*	-1	-5
O=C(CSc1cn(Cc2ccccc2Cl)c2ccccc12)NCc1ccco1	4	0	0	-2
CN(C)c1ccc(CC(=O)c2nc3ccccc3s2)cc1	10	0	-2	34*
CC1=NN(c2nc3ccccc3s2)C(=O)/C1=C\N(C)C	9	0	-9	68*
Cc1cccc(N2CCN(C(=O)c3ccc(S(=O)(=O)c4ccc(F)cc4)c([N+](=O)[O-])c3)C(C)C2)c1 (centres undefined)	14	0	3	54*
Cc1c(C(=O)Nc2c(F)cccc2F)sc2ncnc(N3CCN(c4ccccc4)CC3)c12	22	0	1	-5
Cc1ccc(CN2C(=O)CSC2=O)cc1	-11	0	-2	2
O=C(CC1CCCCC1)Nc1c2c(nn1-c1cccc(Cl)c1)CSC2	-3	0	2	10
CC1(C)SC(=S)N(c2ccccc2)C1N(O)C(=O)NC1CCCCC1 (centres undefined)	0	0	1	2
COc1cccc(C2(O)CSC3=C(C#N)C(c4cccc(F)c4)CC(=O)N32)c1 (centres undefined)	-23	-1	0	48*
SMILES	MITF primary	FBW7 act	GPR151 ag	TEAD-YAP inh
O=c1oc2c(O)c(O)cc3c(=O)oc4c(O)c(O)cc1c4c23	94*!	0	0	-3
O=C(/C=C/c1ccco1)Nc1ccc(S(=O)(=O)N2CCCCCC2)cc1	-6	0	-1	2
CC(=O)c1ccc(-c2ccc(/C=C3/SC(=S)NC3=O)o2)cc1	74*	-1	-1	-7
O=S(=O)(c1ccccc1)N1CCC(c2nc(-c3cccs3)no2)CC1	-2	0	0	-1
Cc1nnc(Sc2cc(C(=O)NCCN3CCCC3)c3ccccc3n2)s1	-4	0	0	-14
CN1CCN(C(=O)c2ccc(NC(=O)Cn3nc(-c4ccccc4F)ccc3=O)cc2)CC1	16	0	-1	3
CCC1CCc2c(sc(NC(=O)C3C4C=CC(C4)C3C(=O)O)c2C(=O)OC)C1 (centres undefined)	11	0	-1	56*
CC(C)n1c(O)c(N=NC(=O)Cc2csc(N3CCOCC3)n2)c2ccccc21	17	0	-1	82*
COc1ccc(C2CC(=O)C3=C(C2)Nc2ccccc2NC3c2cc(C)ccc2C)cc1 (centres undefined)	7	0	-1	0
CCOc1ccc(NC(=O)c2cc(OC)nc3ccccc23)cc1	6	0	-1	52*
O=c1c2ccccc2cnn1-c1nc2ccccc2s1	27	0	-1	90*
CN1CCCC(Oc2ccnc(C(=O)Nc3ccc4[nH]ncc4c3)c2)C1 (centres undefined)	8	1	1	45*
CC1CCCCN1C(=O)c1ccc(S(=O)(=O)c2cccc(Cl)c2)c([N+](=O)[O-])c1 (centres undefined)	3	0	0	38*
Cc1cc(C(=O)CCl)c(C)n1Cc1ccco1	33	0	-2	5
COc1ccc(CN(CCC(c2ccccc2OC)C2CCOC(C)(C)C2)C(C)=O)cc1 (centres undefined)	3	0	-2	6

Source: PubChem
